# From PubChem BioAssay (Tox21)
# “And” between values parts separate entries of the source, which are not always exact repeats. Identical values can stand only once. Records with an inconclusive call do not appear. Entries that show only a call come without a potency. Some compounds were tested as several samples or in several runs, with calls that do not always agree. The source made the active and inactive calls. The call rests on the fitted dose curve; in most records, active means well fitted curve in the direction sought with a large enough effect in the repeat runs; inconclusive means weak or mixed curves; inactive means no such curve, though single readings can be large; an effect the other way counts as inactive or inconclusive. Non-standard residues stand in square brackets, D forms with d. Residues, ends and D or L forms follow the SMILES beside them. Orn = NCCC[C@H](N)C(=O)O
# Columns and labels:
# [1] = molecular target: Nuclear receptor subfamily 1 group I member 2 (Rattus norvegicus) (UniProt Q9R1A7); assay: Rat pregnane X receptor (rPXR) activation by small molecules, qHTS assay (AID 1346983); conditions: rPXR luciferase reporter cells, One-Glo luminescence, 24 h; max activation: stronger effect = higher value; further: nearly all actives have a fitted effect of over 20% in size
# Sequence of Nuclear receptor subfamily 1 group I member 2 (Rattus norvegicus) (Q9R1A7 whole entry, looked up): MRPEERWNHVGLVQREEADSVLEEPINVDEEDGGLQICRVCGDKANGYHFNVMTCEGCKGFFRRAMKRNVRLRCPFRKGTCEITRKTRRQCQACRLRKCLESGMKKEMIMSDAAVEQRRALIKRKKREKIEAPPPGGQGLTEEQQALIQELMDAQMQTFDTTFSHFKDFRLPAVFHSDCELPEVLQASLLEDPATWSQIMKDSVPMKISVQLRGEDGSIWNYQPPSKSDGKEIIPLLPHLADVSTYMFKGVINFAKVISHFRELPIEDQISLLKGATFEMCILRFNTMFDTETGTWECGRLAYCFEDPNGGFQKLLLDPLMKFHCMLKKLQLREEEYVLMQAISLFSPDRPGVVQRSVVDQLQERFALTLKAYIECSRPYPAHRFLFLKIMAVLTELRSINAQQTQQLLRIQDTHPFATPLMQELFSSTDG
# In short: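 Luminescent readout (One-Glo luciferase, 30 min room temperature) followed 24 hr compound treatment at 37 C of rPXR cells plated 2,000 per well and preincubated 5hr; qHTS format with compounds delivered in DMSO.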
# [2] = molecular target: Nuclear receptor subfamily 1 group I member 2 (Homo sapiens) (UniProt O75469); assay: CYP3A4 induction through human pregnane X receptor (PXR) by small molecules, qHTS assay (AID 1346984); further: nearly all actives have a fitted effect of over 40% in size
# In short: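 DPX-2 reporter cells; 24h cpd, 37C; Luciferin-IPA 3uM final x3h; One-Glo 30 min RT; lumi read.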
# [3] = molecular target: Nuclear receptor subfamily 1 group I member 2 (Homo sapiens) (UniProt O75469); assay: Human pregnane X receptor (PXR) activation by small molecules, qHTS assay (AID 1346985); further: nearly all actives have a fitted effect of over 40% in size; further: potency means the concentration at half of the fitted maximal effect
# In short: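 DPX-2 cells (HepG2 co-transfected with a PXR response element and a CYP3A4-promoter luciferase construct) were seeded at 2,000 per well, rested 5 hr at 37C, then exposed to DMSO-dissolved compounds for 24 hr. Activation was read as luciferase luminescence.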
Structure (SMILES),max activation [1],Potency [2],Potency [3]
CC1CCCCN1CCCOC(=O)c1ccccc1 (configuration not stated),-7.12% (inactive),inactive,inactive
CC(=O)OCC(=O)[C@@]1(O)CC[C@H]2[C@@H]3CCC4=CC(=O)CC[C@]4(C)C3=CC[C@@]21C,-1.67% (inactive),inactive,inactive
C[C@@H]1O[C@@H](OC[C@H]2O[C@@H](Oc3c(-c4ccc(OCCO)c(OCCO)c4)oc4cc(OCCO)cc(O)c4c3=O)[C@H](O)[C@@H](O)[C@@H]2O)[C@H](O)[C@H](O)[C@H]1O,-1.87% (inactive),inactive,inactive
CC(C)c1ncc([N+](=O)[O-])n1C,-4.41% (inactive),inactive,inactive
C[S+](CC[C@H](N)C(=O)O)C[C@H]1O[C@@H](n2cnc3c(N)ncnc32)[C@H](O)[C@@H]1O (some centres not stated),-2.9% (inactive) and 0.617% (inactive),inactive,inactive
CCOc1ccc(S(=O)(=O)O)c2cccnc12,-0.221% (inactive),inactive,inactive
CC(C)NCC1CCc2cc(CO)c([N+](=O)[O-])cc2N1 (configuration not stated),-0.344% (inactive),inactive,inactive
C=C1[C@@H]2CC[C@@H](C2)C1(C)C,-3.65% (inactive),inactive,inactive
N[C@@H](Cc1cnc[nH]1)C(=O)O,-4.66% (inactive),inactive,inactive
Oc1ccc(Cl)c2c1CCC2,0.0185% (inactive),inactive,inactive
CCCCCCCCCCCCCCCC(=O)OC[C@H](COP(=O)([O-])OCC[N+](C)(C)C)OC(=O)CCCCCCCCCCCCCCC,0.686% (inactive),inactive,inactive
C=N[C@@H](C(=O)N[C@@H]1C(=O)N2[C@@H]1SC(C)(C)[C@@H]2C(=O)O)c1ccccc1,-2.74% (inactive),inactive,inactive
CC[C@@H](C(=O)[C@@H](C)[C@@H](O)[C@H](C)CCc1ccc(C)c(O)c1C(=O)O)[C@H]1O[C@](CC)([C@H]2CC[C@](O)(CC)[C@H](C)O2)C[C@@H]1C,-6.82% (inactive),inactive,8.91 µM (active)
Cc1onc(-c2c(F)cccc2Cl)c1C(=O)N[C@@H]1C(=O)N2[C@@H]1SC(C)(C)[C@@H]2C(=O)O,-1.83% (inactive) and -3.33% (inactive),inactive,inactive and 25.1 µM (active)
NC(=O)[C@@H]1CCCN1C(=O)[C@H](Cc1cnc[nH]1)NC(=O)[C@@H]1CCC(=O)N1,-0.96% (inactive),inactive,inactive
NC(=O)[C@H]1O[C@@H](O)[C@H](O)[C@@H](O)[C@@H]1O,-0.18% (inactive),inactive,inactive
CC(C)C[C@@H]1NC(=O)[C@H](CCCN)NC(=O)[C@H](C(C)C)NC(=O)[C@@H]2CCCN2C(=O)[C@@H](Cc2ccccc2)NC(=O)[C@H](CC(C)C)NC(=O)[C@H](CCCN)NC(=O)[C@H](C(C)C)NC(=O)[C@@H]2CCCN2C(=O)[C@@H](Cc2ccccc2)NC1=O (cyclo(V[Orn]L[dF]PV[Orn]L[dF]P)),-16.3% (inactive),inactive,inactive
O=C(O)c1ccc(NC2OC[C@@H](O)[C@H](O)[C@H]2O)cc1 (some centres not stated),10.7% (inactive),inactive,inactive
COc1cc2c(cc1O)CCN[C@]21CS[C@@H]2c3c(OC(C)=O)c(C)c4c(c3[C@H](COC1=O)N1[C@@H]2[C@H]2c3c(cc(C)c(OC)c3O)C[C@@H]([C@@H]1O)N2C)OCO4,-17.5% (inactive),inactive,inactive
CC(C)CCC[C@@H](C)[C@H]1CC[C@H]2[C@@H]3CC=C4C[C@@H](O)CC[C@]4(C)[C@H]3CC[C@]12C,-2.66% (inactive),inactive,inactive
OCC1(CO)COC(C(Cl)(Cl)Cl)OC1,-2.81% (inactive),inactive,inactive
CNCC(=O)N[C@@H](CCCN=C(N)N)C(=O)N[C@H](C(=O)N[C@@H](Cc1ccc(O)cc1)C(=O)N[C@H](C(=O)N[C@@H](Cc1cnc[nH]1)C(=O)N1CCC[C@H]1C(=O)N[C@@H](C)C(=O)O)C(C)C)C(C)C,-0.307% (inactive),inactive,inactive
CS(=O)(=O)c1ccc([C@@H](O)[C@@H](COC(=O)CN)NC(=O)C(Cl)Cl)cc1,-5.77% (inactive),inactive,inactive
CO/N=C(\C(=O)N[C@@H]1C(=O)N2C(C(=O)O)=C(CSc3nc(C)c(CC(=O)O)s3)CS[C@H]12)c1csc(N)n1,-4.17% (inactive),inactive,inactive
